Experimental findings from PubChem BioAssay AID624134 (Broad Institute, 2012) are described below.

About 1,100 (69%) of roughly 1,600 compounds were called active. So high a share suggests a set chosen from earlier hits. Only a sample is shown. Results with a measured potency or affinity are listed apart. Inconclusive results are not listed.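 The calls were made as follows: active = signal drop with fitted half-maximal concentration no higher than twice the top valid tested concentration; inconclusive = flat curve with 30 to 70% signal loss, or poor fit; inactive = the rest, including signal rises and flat curves within 30%.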

This experiment can be described thus: HepG2 cell cytotoxicity, dose response, cytotoxicity control for Shn3 inhibitor project, CellTiter-Glo, cherry-picked (AID 624134). The following applies: HepG2 viability, CellTiter-Glo ATP luminescence, 48 h; series mostly up to 35 µM. For orientation: Cellular ATP, detected with luciferase, serves as a proxy for viable cell number.
Take `Cc1c(C(=O)N(Cc2cccc(Br)c2)C2CCS(=O)(=O)C2)oc2ccccc12` (stereo not drawn): the molecule was classed as inactive.

As for `CC1CCN(C(=O)c2ccc(N3C(=O)C4CCC(C)CC4C3=O)cc2)CC1` (stereo not drawn), the outcome was inactive.

Regarding `Cc1c(CCOC(=O)CC23CC4CC(CC(C4)C2)C3)sc[n+]1CC(=O)c1ccc(Br)cc1`, the outcome was inactive. Then `COc1ccccc1-n1cc([C@@H]2C[C@H]3CN(c4ccccc4)C(=O)[C@]34CCCN24)cn1`, with “inactive”; and `O=C(NNc1ccccc1)C(=O)NNS(=O)(=O)c1ccc(CCCl)cc1`, with “inactive”; and `O=C(CN1C(=O)c2ccccc2S1(=O)=O)c1ccc(Cl)cc1Cl`, with “inactive”. Then `NC(=O)NC(CC(=O)NCCc1ccccn1)c1ccccc1Cl` (stereo not drawn), with “inactive”. Then `CC1(C)CC(=O)c2c(nc(SCC(=O)Nc3nsc(-c4ccccc4)n3)c(C#N)c2-c2ccccc2)C1`, with “inactive”; and `CNS(=O)(=O)c1cccc(C(=O)OCc2cc(C(C)=O)ccc2OC)c1`, with “inactive”.

For `CCN1C(=O)[C@H]2[C@@H](c3ccc(-c4ccc(OC)cc4)cc3)N3CCC[C@@]3(C(=O)OC)[C@H]2C1=O`, the result was inactive.

For the molecule `Cc1ccc(S(=O)(=O)CCC(=O)OCC(=O)Nc2cc(S(=O)(=O)N3CCOCC3)ccc2C)cc1`, the result was inactive. Then `CNC(=O)c1nnsc1S(=O)c1ccc(Cl)cc1` (stereo not drawn), with “inactive”; and `COCCn1c(SCC(=O)/C=C2\N(C)c3ccccc3C2(C)C)nnc1-c1ccncc1`, with “inactive”. Then `O=C1NCCOC(=O)[C@@H](Cc2ccc(F)cc2)CC/C=C/C[C@@H]1CC(=O)N(CCO)Cc1ccccc1`, with “inactive”. Take `Cc1cc(=O)oc2c3c(cc(OCC(=O)Nc4ccc(CCO)cc4)c12)OC(C)(C)CC3`: the outcome was inactive.

With `COc1c(CC=C(C)C)cc(C2CC(=O)c3c(O)cc(O)cc3O2)cc1CC=C(C)C` (stereo not drawn), the result was inactive.

As for `O=C(Nc1cc(F)ccc1F)N1CCN(c2ccnc3cc(Cl)ccc23)CC1`, the outcome was inactive. Then `COc1ccccc1-n1ccnc(SCC(=O)NCc2ccccc2Cl)c1=O`, with “inactive”; and `Cc1ccc(S(=O)(=O)NCCc2cc3ccc(C)cc3[nH]c2=O)cc1`, with “inactive”; and `CC[C@H](C)C(=O)O[C@H]1C[C@@H](C)C=C2C=C[C@H](C)[C@H](CC[C@@H]3C[C@@H](O)CC(=O)O3)[C@H]21`, with “inactive”. In the case of `COc1ccc(S(=O)(=O)N2CCN(c3cc(-c4ccccc4)nc4ncnn34)CC2)cc1`, the molecule was called inactive. Then `O=C(CSc1ccccn1)Nc1nonc1[N+](=O)[O-]`, with “inactive”; and `C=CC[C@H](CC(=O)N(CCO)Cc1ccccc1)C(=O)NC[C@H](OC(=O)[C@@H](CC=C)Cc1ccc(F)cc1)c1ccccc1`, with “inactive”. Regarding `C=CCC[C@H](Cc1ccc(F)cc1)C(=O)OC[C@H](Cc1c[nH]c2ccccc12)NC(=O)[C@H](CC=C)CC(=O)N(CCO)Cc1ccccc1`, the result was inactive.

`C=CCOc1nc2c(c(=O)n(C)c(=O)n2C)n1Cc1ccc(Cl)cc1Cl`: the molecule was classed as inactive. For `O=C(COC(=O)/C=C/c1ccc(OC(F)F)cc1)Nc1ccc2[nH]c(=O)[nH]c2c1`, the result was inactive. Then `C[C@]12CC[C@H](O)CC1=CCC1C2CC[C@@]2(C)C1CCC21OCCO1` (stereo partly drawn), with “inactive”; and `Cc1csc(=O)n1CC(=O)OCC(=O)c1c(N)n(C)c(=O)n(C)c1=O`, with “inactive”. Then `CS(=O)(=O)c1nc(-c2ccc(Br)cc2)cc(-c2ccccc2)c1C#N`, with “inactive”; and `Cc1ccc2c(c1)c(C1=c3ccccc3=NC1=O)c(O)n2C`, with “inactive”; and `CCCCN1CC(COCc2ccccc2)Oc2cccc(Oc3ccc(C)cc3)c2S1(=O)=O` (stereo not drawn), with “inactive”. Then `COc1ccc2c(c1OC)C(=O)N1c3ccccc3C(=O)N(c3ccccc3F)C21` (stereo not drawn), with “inactive”; and `CC1CN(C(=O)CCc2cc(C(C)(C)C)c(O)c(C(C)(C)C)c2)CC(C)O1` (stereo not drawn), with “inactive”; and `CCOc1ccc(Cn2nnc(C(=O)Nc3cc(OC)cc(OC)c3)c2N)cc1`, with “inactive”. Take `Cc1onc(-c2c(Cl)cccc2Cl)c1C(=O)N[C@@H]1C(=O)N2[C@@H]1SC(C)(C)[C@@H]2C(=O)O`: the call was inactive. For `Cc1onc(-c2ccccc2Cl)c1C(=O)N(C)C1CCCCC1`, the molecule was called inactive. Take `COc1ccc(NC(=O)CCOc2cc(C)ccc2C)cc1S(=O)(=O)N1CCCCC1`: the call was inactive.

`COCc1c(C(=O)Nc2cccc(S(=O)(=O)N3CCCCC3)c2)oc2ccccc12`: the call was inactive. Then `O=C(CSc1nnc(-c2ccc(Cl)cc2Cl)n1C1CCCCC1)N1CCCC1`, with “inactive”; and `COC(=O)c1cn(NC(=O)c2cc([N+](=O)[O-])ccc2F)c(=O)c2ccccc12`, with “inactive”. Then `CCCCN1C2=NCCCN2c2cc(C)c(C)cc21`, with “inactive”. Then `CCN(CC)C(=O)[C@H]1C[C@H](CC(=O)NC/C=C(\C)CCC=C(C)C)C(=O)N2CCc3c([nH]c4cc(CCC(=O)N(C)C)ccc34)[C@]12C`, with “inactive”. Regarding `COCCN1Cc2cccc(C(=O)Nc3ccc4c(c3)OCCO4)c2C1=O`, the molecule was classed as inactive. Then `COc1ccc(N2C(=O)C(CC(=O)Nc3ccccc3)N(Cc3ccc(OC)c(OC)c3)C2=O)cc1` (stereo not drawn), with “inactive”; and `COc1cc(NC(=O)c2cc3c(Cl)nc4ccccc4c3s2)cc(OC)c1OC`, with “inactive”; and `Cc1ccc(CNC(=O)c2cc(-c3ccccc3C)nn2CC2CC(c3cccnc3)=NO2)cc1` (stereo not drawn), with “inactive”. Turning to `CCS(=O)(=O)c1ncc(Cl)c(C(=O)Nc2ccccc2OC)n1`, the result was inactive.

For `COC(=O)c1ccccc1NC(=O)c1nc(S(=O)(=O)Cc2ccccc2)ncc1Cl`, the molecule was classed as inactive. Then `Cc1cccc(CS(=O)(=O)c2ncc(Cl)c(C(=O)Nc3nnc(C(C)C)s3)n2)c1`, with “inactive”; and `S=c1[nH]nc(COc2cccc3ccccc23)n1Cc1ccccc1`, with “inactive”; and `COC(=O)c1ccc(COC(=O)c2[nH]c(C)c(C(C)=O)c2C)o1`, with “inactive”. For `CCc1nnc(NC(=O)c2nc(S(=O)(=O)Cc3cccc(C)c3)ncc2Cl)s1`, the call was inactive. Then `CCCc1nnc(NC(=O)c2nc(S(=O)(=O)Cc3ccc(C)cc3)ncc2Cl)s1`, with “inactive”; and `CN(C)S(=O)(=O)c1cccc(N=c2scc(-c3ccc4c(c3)NC(=O)CO4)n2CC2CCCO2)c1` (stereo not drawn), with “inactive”; and `CC(C)(C)C(=O)Nc1cc(S(=O)(=O)N2CCCCC2)ccc1N1CCCCC1`, with “inactive”. For `Cc1ccc(-c2nc3ncccc3o2)cc1NC(=O)c1sc2ccccc2c1Cl`, the outcome was inactive. Then `Cc1ccc2cc(CN(CC3CCCO3)C(=O)NC3CCCCC3)c(=O)[nH]c2c1C` (stereo not drawn), with “inactive”. Then `Cc1ccc(C(=O)N2CCN(C)CC2)cc1S(=O)(=O)N1CCCCCC1`, with “inactive”; and `COc1ccc(C(=O)OCC(=O)Nc2ccc3[nH]c(=O)[nH]c3c2)cc1`, with “inactive”; and `O=C(OCCN1C(=O)c2cccc3c(N4CCOCC4)ccc(c23)C1=O)c1ccccc1Cl`, with “inactive”.

Consider `Cc1cccc(C(C)(C)C)c1OCCN1CCCC1`, for which the result was inactive. Then `CCOC(=O)Cc1csc(SCC(=O)c2c(N)n(CC(C)C)c(=O)n(C)c2=O)n1`, with “inactive”; and `COc1ccc2c(c1)c(CC(=O)Nc1cc(C)ccc1C)c(C)n2C(=O)c1ccc(Cl)cc1`, with “inactive”. Then `S=C(Nc1ccccc1)Nc1ccc(OCc2ccc(Cl)cc2Cl)cc1`, with “inactive”; and `CCCCN1CC(COCc2ccccc2)Oc2cccc(Oc3cc(C)c(C)c(C)c3)c2S1(=O)=O` (stereo not drawn), with “inactive”. Then `O=C(CSc1nc(C(F)(F)F)cc(=O)[nH]1)N1CCCC1`, with “inactive”. As for `Clc1ccc(-c2cc(-c3nnc4n3CCCCC4)c3ccccc3n2)cc1`, the result was inactive. Regarding `Cc1cc(CN2CCOCC2)c(O)c(C2(C)CCCCC2)c1`, the result was inactive. On to `Oc1c(CN2CCN(c3ccccc3)CC2)cc(Br)c2cccnc12`, for which the result was inactive. Then `Cc1ccnc(N/C=C(/NC(=O)c2ccccc2)C(=O)N/N=C\c2ccc(F)cc2)n1`, with “inactive”. Then `CCS(=O)(=O)c1ccc2oc(SCC(=O)N3CCCCC3)nc2c1`, with “inactive”; and `Oc1ccc(-c2csc(Nc3cccc4ccccc34)n2)cc1O`, with “inactive”; and `CCC(=O)c1cn(CC(=O)Nc2ccccc2Cl)c2ccccc12`, with “inactive”. Then `O=C(Cn1cc(C(=O)c2ccco2)c2ccccc21)Nc1ccccc1F`, with “inactive”; and `NS(=O)(=O)c1ccc(CNC(=S)NC(=O)c2ccco2)cc1`, with “inactive”; and `Cc1ccc(-c2nnc(N3CCC(C)CC3)c3ccccc23)cc1C`, with “inactive”. On to `C[C@@H]1CN([C@H](C)CO)C(=O)c2cc(Br)cnc2O[C@H]1CN(C)C(=O)Cc1ccncc1`, for which the call was inactive. Then `Cc1cc(C(=O)COC(=O)c2ccccc2Br)c(C)n1CC1CCCO1` (stereo not drawn), with “inactive”; and `CCOC(=O)C1CCN(C(=O)c2sc3nc(C)nc(N4CCC(C)CC4)c3c2C)CC1`, with “inactive”; and `CN(C(=O)CSc1nc(-c2cccs2)nc2ccccc12)C1CCS(=O)(=O)C1` (stereo not drawn), with “inactive”. Then `CC(C)=CCC/C(C)=C/CNC(=O)C[C@H]1C[C@H](C(=O)N(C(C)C)C(C)C)[C@@]2(C)c3[nH]c4cc(CCC(=O)N(C)C)ccc4c3CCN2C1=O`, with “inactive”. Then `O=[N+]([O-])c1cc(S(=O)(=O)C(F)(F)F)ccc1Sc1nc2ccccc2s1`, with “inactive”; and `CS(=O)(=O)c1ccc(Sc2nc3ccccc3s2)c([N+](=O)[O-])c1`, with “inactive”. Take `N#C/C(=C(\O)Cc1ccccc1)c1nc2ccccc2[nH]1`: the molecule was called inactive. Then `C=CCOC(=O)C1=C(C)N=C2SCCC(=O)N2C1c1cccs1` (stereo not drawn), with “inactive”; and `CC(=O)O[C@H]1CC[C@@]2(C)C(=CC[C@H]3[C@@H]4CC[C@H](C(C)=O)[C@@]4(C)CC[C@@H]32)C1`, with “inactive”; and `C=CCNc1nc(N2CCOCC2)c(C#N)c2c1CN(C)CC2`, with “inactive”. Then `CC(=O)N1CCOc2cc(S(=O)(=O)NCc3ccc(F)cc3)c(C)cc21`, with “inactive”; and `C[C@@H]1CN([C@H](C)CO)C(=O)CCCn2nncc2CO[C@H]1CN(C)S(=O)(=O)c1ccc2c(c1)OCCCO2`, with “inactive”; and `CCn1nnc2cc(C(=O)Nc3cc(Cl)ccc3C)ccc21`, with “inactive”. Then `O=C(Sc1cccc2cccnc12)c1ccccc1Br`, with “inactive”; and `CN(c1ccccc1)S(=O)(=O)c1cccc(NC(=O)CSc2nncs2)c1`, with “inactive”; and `CCOc1ccc2nc(SC3CC(=O)N(c4ccc(C)cc4)C3=O)sc2c1` (stereo not drawn), with “inactive”.
